Records with an inconclusive call do not appear. A structure can be active in one record and inactive in another. Active and inactive are the calls of the source. Calls come from the whole dose curve; as a rule, active = well fitted inhibition curve with a large enough effect; inconclusive = small, poorly fitted or top-dose-only effect; inactive = no such curve, though single readings can be large or run the other way.
% is set by controls: 0 for no effect and ±100 for the full control effect; potency is the fitted concentration of half-maximal effect.

Sequence of M-phase phosphoprotein 8 (Homo sapiens) (Q99549 whole entry, looked up): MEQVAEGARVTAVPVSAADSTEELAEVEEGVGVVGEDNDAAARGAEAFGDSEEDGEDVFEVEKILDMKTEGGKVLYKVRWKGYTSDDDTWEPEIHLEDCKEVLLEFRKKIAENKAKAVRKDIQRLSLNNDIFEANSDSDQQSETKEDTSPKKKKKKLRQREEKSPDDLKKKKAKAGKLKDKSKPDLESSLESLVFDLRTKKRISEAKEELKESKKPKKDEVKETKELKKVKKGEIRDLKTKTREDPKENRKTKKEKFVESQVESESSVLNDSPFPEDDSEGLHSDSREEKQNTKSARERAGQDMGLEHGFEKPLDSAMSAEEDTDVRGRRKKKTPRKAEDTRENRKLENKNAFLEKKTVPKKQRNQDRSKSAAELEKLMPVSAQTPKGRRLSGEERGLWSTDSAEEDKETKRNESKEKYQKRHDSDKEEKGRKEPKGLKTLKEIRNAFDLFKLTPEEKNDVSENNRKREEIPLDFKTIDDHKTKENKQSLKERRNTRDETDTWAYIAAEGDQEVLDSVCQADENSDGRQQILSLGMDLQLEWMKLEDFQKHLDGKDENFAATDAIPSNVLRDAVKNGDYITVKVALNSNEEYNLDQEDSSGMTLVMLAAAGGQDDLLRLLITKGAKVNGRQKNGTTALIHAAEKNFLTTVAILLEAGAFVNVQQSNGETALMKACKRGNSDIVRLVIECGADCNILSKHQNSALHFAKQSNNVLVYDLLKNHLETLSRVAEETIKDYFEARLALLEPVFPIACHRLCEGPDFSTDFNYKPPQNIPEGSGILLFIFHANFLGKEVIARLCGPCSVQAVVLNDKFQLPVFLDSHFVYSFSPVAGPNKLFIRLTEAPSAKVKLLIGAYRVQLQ

The target of the test is M-phase phosphoprotein 8 (Homo sapiens) (UniProt Q99549). Put plainly: qHTS Validation Assay for Inhibitors for MPP8 Chromodomain Interactions with Methylated Histone Tails (AID 488949). For activity change, negative = inhibition: top concentration of the series differs between compounds. Note: nearly all actives have a fitted effect of over 55% in size. Particulars: AlphaScreen MPP8 binding to H3K9me3 peptide; series mostly up to 57.1 µM; activity change, negative = inhibition: at the top concentration. The text has this:
As our understanding of epigenetics expands, it is becoming clear that players in this field are potential targets for drug development. This area of epigenetic therapy has established applications for the treatment of cancer and neurological diseases. We have been involved in this field for a number of years and have performed high-throughput screens to identify the first small molecule inhibitors of protein methyltransferases. These methyltransferases target multiple substrates, and thus regulate many arms of an epigenetic pathway. The methylation of different substrates often generates docking sites for effector proteins that harbor binding domains (chromo, tudor, PHD, MBT and ANK repeats). It has been proposed that the binding sites generated for different proteins by these post-translational modifcations mediate downstream effects on chromatin. Consistent with this theory, di- and tri-methylation of histone H3K9 facilitates the binding of heterochromatin protein HP1. The HP1 protein harbors a chromodomain that is responsible for the methyl-dependent interaction between HP1 and lysine 9 of histone H3. HP1 was first described in flies as a heterochromatin associated protein that can regulate gene silencing. It harbors a chromodomain that binds H3K9me3. In addition, it harbors a chromoshadow domain that interacts with a large number of proteins that are involved in heterochromatin formation and gene repression. There are three highly related HP1 isoforms. All three variants are associated with pericentric heterochromatin and it is not clear whether they have specific or redundant functions. MPP8 is also involved in the repression of gene in euchromatic regions (unpublished data) and like HP1 its chromodomain binds H3K9me3. MPP8 harbors an ankyrin repeat region that is likely involved in binding and recruiting interacting proteins with transcriptional repressive function, much like the chromoshadow domain of HP1 does. We hypothesize that by inhibiting specific protein-protein interactions we will be able to develop compounds that block a single arm of an epigenetic pathway. The specificity attained by blocking a single protein-protein interaction will be far greater than that attained by blocking the enzyme that regulates one of many interactions. Low-affinity protein-protein interactions (Kd in the single- to double-digit micromolar range) such as those discussed here have been very difficult to assay by traditional techniques such as fluorescence polarization or fluorescence resonance energy transfer. We have developed a sensitive chemiluminescence-based assay (Quinn, et al. 2009), which serves as the starting point for this project. The following is a validation assay to identify lead compounds that can block methyl-dependent protein-protein interactions (specifically MPP8), which can be used as probes to analyze these methyl-driven interactions and perhaps even developed into targeted epigenetic therapies. Assay Provider: Mark T. Bedford, MD Anderson Screening Center PI: Austin, C.P. Screening Center: NIH Chemical Genomics Center [NCGC]
To each well, 2 uL of MPP8 protein (final 50 nM) and 1 uL biotinylated histone peptide trimethylated at Lys9 [b-H3(1-18)K9me3] (final 50 nM) was added in 1x PBS buffer, pH 7.4, containing 0.01% Tween-20 using a nanoliter dispenser. Formation of a protein-peptide complex proceeded at room temperature for 30 min. A Kalypsys pin-tool was employed to transfer 23 nL of library compound solution in DMSO to each well. Aurintricarboxylic acid (ATA) was used as an intraplate control with a 12-point titration in duplicate. Following a 30 min incubation of the protein-peptide complex with compounds at room temperature, a mixture of 40 ug/mL each streptavidin-coated donor and nickel chelate acceptor AlphaScreen beads (final 10 ug/mL) was added in a 1 uL dispense for a final volume of 4 uL. Plates were incubated protected from the light for 30 min at room temperature. […]
As to `CCN(CC)CCNC(=O)c1ccc(NS(C)(=O)=O)cc1`, the “activity change, negative = inhibition” value is -3.94% (inactive).
As for `N[C@@H](Cn1ccc(=O)c(O)c1)C(=O)O`, the “activity change, negative = inhibition” value is 2.34% (inactive).
Take `COc1cccc2c1[C@@H]1CN(CCCCn3c(=O)[nH]c4c(sc5ncc(-c6ccccc6)nc54)c3=O)C[C@@H]1CO2`: the Potency is 20 µM (active).
Turning to `CN(C)c1cc2c(Nc3ccc4c(cnn4Cc4ccccc4)c3)ncnc2cn1`, the “activity change, negative = inhibition” value is 8.09% (inactive).
As for `COC(=O)C1=CO[C@@H](O)[C@@H]2C(CO)=CC[C@H]12`, the “activity change, negative = inhibition” value was 2.38% (inactive).
As to `C[C@]12CCC(=O)C=C1CC[C@@H]1[C@@H]2[C@@H](O)C[C@@]2(C)[C@H]1CC[C@]2(O)C(=O)COC(=O)CCC(=O)O`, the “activity change, negative = inhibition” value is 4.3% [at 114 µM] (inactive).
Take `COc1ccccc1N1CCN(CCN2C(=O)CC3(CCCC3)CC2=O)CC1`: the Potency result is “inactive”.
For the molecule `Brc1ccc([C@H]2CN3CCSC3=N2)cc1`, the Potency entry was “inactive”.
Same read-out and setting: to `O=C1NC(c2cccc([N+](=O)[O-])c2)=CCN1c1ccccc1O` belongs “inactive”; to `CC(C)N(CCC(=O)c1ccc2ccccc2c1)Cc1ccccc1`, 28.2 µM (active) and inactive; to `C[N+](C)(C)CCO`, “inactive”.
Consider `NC(N)=NCCCCN=C(N)N`, for which the Potency result is “inactive”.
Consider `O=[N+]([O-])c1ccc(-c2nc(-c3ccc(F)cc3)c(-c3ccncc3)[nH]2)cc1`, for which the Potency was 22.4 µM (active) and inactive.
The same measure, in the same setting: to `Cn1cnc2c(NCc3ccccc3)nc(NCCO)nc21` belongs “inactive”.
On to `Clc1ccc2c(c1)N=C(N1CCNCC1)c1ccccc1N2`, for which the “activity change, negative = inhibition” value is 12.2% (inactive).
Take `O=C1NC(=O)/C(=C/c2ccc3c(c2)OC(F)(F)O3)S1`: the “activity change, negative = inhibition” value is 2.11% (inactive).
Turning to `Nc1ncnc2n[nH]c(Nc3ccc(F)cc3)c12`, the “activity change, negative = inhibition” value is -2.41% (inactive).

The values above are taken from PubChem BioAssay (NCATS).
